Results reported in PubChem BioAssay (Tox21).
Inconclusive results are not listed. Active and inactive are the calls of the source. Unless noted, the call rests on the fitted dose curve; in most records, active means well fitted curve in the direction sought with a large enough effect in the repeat runs; inconclusive means weak or mixed curves; inactive means no such curve, though single readings can be large; an effect the other way counts as inactive or inconclusive.

How the values were obtained:
[1] = qHTS assay to identify small molecule antagonists of the sonic hedgehog signaling (Shh) pathway (AID 1259369; calls by dose curve; further: nearly all actives have a fitted effect of over 45% in size; further: potency means the concentration at half of the fitted maximal effect)
How it was run: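 Stable Gli1-Luc reporter NIH/3T3 clone; quantitative HTS in stimulated mode with conditioned medium. Luminescence measured after 24hr compound treatment at 37 C.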

[2] = target: Estrogen receptor beta (Homo sapiens) (UniProt Q92731); assay: qHTS assay to identify small molecule agonists of the estrogen receptor beta (ER-beta) signaling pathway (AID 1259377; active means well fitted activation curve with a large enough effect in the signal ratio in the repeat runs, not every such curve was filed as active; the % refers to the signal ratio)
Estrogen receptor beta (Homo sapiens), sequence (Q92731 whole entry, looked up, the tested form may be a part): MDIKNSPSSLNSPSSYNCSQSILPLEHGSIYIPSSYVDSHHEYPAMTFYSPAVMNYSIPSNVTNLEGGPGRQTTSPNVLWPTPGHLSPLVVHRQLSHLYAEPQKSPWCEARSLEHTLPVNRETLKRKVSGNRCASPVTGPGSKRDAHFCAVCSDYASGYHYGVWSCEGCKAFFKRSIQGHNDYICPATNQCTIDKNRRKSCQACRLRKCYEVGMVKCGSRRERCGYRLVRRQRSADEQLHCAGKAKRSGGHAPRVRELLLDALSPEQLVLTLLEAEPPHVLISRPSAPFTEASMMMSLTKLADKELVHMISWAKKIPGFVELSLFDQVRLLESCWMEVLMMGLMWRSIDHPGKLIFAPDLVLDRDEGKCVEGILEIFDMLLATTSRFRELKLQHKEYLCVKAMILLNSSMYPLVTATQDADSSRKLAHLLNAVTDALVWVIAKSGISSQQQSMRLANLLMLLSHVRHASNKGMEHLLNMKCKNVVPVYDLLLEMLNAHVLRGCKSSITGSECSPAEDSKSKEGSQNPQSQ
How it was run: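 Agonist mode cell assay in GripTite HEK293T cells expressing an ER-beta fusion that drives beta-lactamase from an Upstream Activator Sequence; 16 hr compound exposure at 37C, then 2 h LiveBLAzer B/G FRET substrate at room temperature, fluorescence read-out.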

[3] = target: Estrogen receptor beta (Homo sapiens) (UniProt Q92731); assay: qHTS assay to identify small molecule antagonists of the estrogen receptor beta (ER-beta) signaling pathway (AID 1259378; active means well fitted inhibition curve with a large enough effect in the signal ratio in the repeat runs, not every such curve was filed as active; the % refers to the signal ratio)
How it was run: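 Antagonist mode: compounds added to beta-lactamase reporter HEK293T ER-beta-UAS cells stimulated with E2 (1nM final), 16 hr at 37C. LiveBLAzer B/G FRET substrate, 2 hours room temperature, fluorescence read-out.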

[4] = qHTS assay to identify small molecule agonists of the androgen receptor (AR) signaling pathway in the presence of an antagonist - cell viability counter screen (AID 1259379);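 further: MDA-kb2 human breast cancer cells carrying an MMTV luciferase reporter; series mostly up to about 92 µM; nearly all actives have a fitted effect of over 25% in size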
How it was run: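 Nilutamide-containing (3.0uM final) MDA-kb2 cultures, 3,000 cells/well, were treated with compounds across 15 concentrations. After 16 hr at 37C with no CO2, cell viability was determined by CellTiter-Fluor fluorescence in the luciferase assay wells.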

[5] = qHTS assay to identify small molecule agonists of the estrogen receptor beta (ER-beta) signaling pathway - cell viability counter screen (AID 1259380); further: nearly all actives have a fitted effect of over 30% in size; further: potency means the concentration at half of the fitted maximal effect
How it was run: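 Steps: plate ER-beta-UAS-bla HEK293T cells, rest 6 hr; add compounds in DMSO; incubate 16 hr at 37C, 5% CO2; add FRET substrate 2 hr; add CellTiter-Glo, wait 30 min at room temperature; read luminescence.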

[6] = qHTS assay to identify small molecule antagonists of the estrogen receptor beta (ER-beta) signaling pathway - cell viability counter screen (AID 1259382); further: nearly all actives have a fitted effect of over 55% in size; further: potency means the concentration at half of the fitted maximal effect
How it was run: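 Viability is scored by CellTiter-Glo luminescence (30 min, room temperature) in ER-beta-UAS-bla HEK293T wells already read for reporter fluorescence. Compound exposure lasts 16 hr at 37C alongside 1nM 17-beta-estradiol in charcoal-stripped serum medium.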

[7] = target: Estrogen receptor (Homo sapiens) (UniProt P03372); assay: qHTS assay to identify small molecule agonists of the estrogen receptor alpha (ER-alpha) signaling pathway in the presence of an antagonist (AID 1259383; calls by dose curve; further: top concentration of the series differs between compounds; nearly all actives have a fitted effect of over 15% in size)
Estrogen receptor (Homo sapiens), sequence (P03372 whole entry, looked up): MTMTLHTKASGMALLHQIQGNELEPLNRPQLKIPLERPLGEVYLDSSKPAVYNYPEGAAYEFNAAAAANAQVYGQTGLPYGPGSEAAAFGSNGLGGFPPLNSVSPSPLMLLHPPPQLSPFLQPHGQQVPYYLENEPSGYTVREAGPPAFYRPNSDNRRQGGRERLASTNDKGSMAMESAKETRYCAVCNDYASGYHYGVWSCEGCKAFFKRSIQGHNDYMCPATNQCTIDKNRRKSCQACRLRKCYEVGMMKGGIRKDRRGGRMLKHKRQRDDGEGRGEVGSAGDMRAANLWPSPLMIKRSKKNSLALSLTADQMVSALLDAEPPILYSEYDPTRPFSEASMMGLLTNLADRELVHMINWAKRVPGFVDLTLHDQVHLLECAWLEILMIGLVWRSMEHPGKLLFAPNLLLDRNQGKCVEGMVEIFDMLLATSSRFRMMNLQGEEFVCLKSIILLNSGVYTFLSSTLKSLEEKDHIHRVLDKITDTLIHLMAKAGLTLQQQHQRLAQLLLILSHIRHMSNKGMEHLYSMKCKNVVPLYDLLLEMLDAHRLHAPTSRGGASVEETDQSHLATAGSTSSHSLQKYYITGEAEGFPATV
How it was run: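 Readout was ERE-driven luciferase luminescence in VM7Luc4E2 cells, which express full-length ER-alpha endogenously. Compounds were tested at 15 concentrations for 22hr alongside 10.0nM ICI-182,780 (final concentration).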

[8] = qHTS assay to identify small molecule agonists of the estrogen receptor alpha (ER-alpha) signaling pathway in the presence of an antagonist - cell viability counter screen (AID 1259386);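 further: series mostly up to about 92 µM; cells exposed to compounds for 22 h at 37 °C before the viability read; nearly all actives have a fitted effect of over 30% in size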
How it was run: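 In this counter screen, compound effects on VM7Luc4E2 viability were tested in the presence of the antagonist ICI-182,780 at 10.0nM final. Compounds were dosed at 15 concentrations, exposure lasted 22hr, and the CellTiter-Fluor signal was read.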

[9] = target: Progesterone receptor (Homo sapiens) (UniProt P06401); assay: qHTS assay to identify small molecule agonists of the progesterone receptor (PR) signaling pathway (AID 1346784; calls by dose curve; further: nearly all actives have a fitted effect of over 30% in size)
Progesterone receptor (Homo sapiens), sequence (P06401 whole entry, looked up): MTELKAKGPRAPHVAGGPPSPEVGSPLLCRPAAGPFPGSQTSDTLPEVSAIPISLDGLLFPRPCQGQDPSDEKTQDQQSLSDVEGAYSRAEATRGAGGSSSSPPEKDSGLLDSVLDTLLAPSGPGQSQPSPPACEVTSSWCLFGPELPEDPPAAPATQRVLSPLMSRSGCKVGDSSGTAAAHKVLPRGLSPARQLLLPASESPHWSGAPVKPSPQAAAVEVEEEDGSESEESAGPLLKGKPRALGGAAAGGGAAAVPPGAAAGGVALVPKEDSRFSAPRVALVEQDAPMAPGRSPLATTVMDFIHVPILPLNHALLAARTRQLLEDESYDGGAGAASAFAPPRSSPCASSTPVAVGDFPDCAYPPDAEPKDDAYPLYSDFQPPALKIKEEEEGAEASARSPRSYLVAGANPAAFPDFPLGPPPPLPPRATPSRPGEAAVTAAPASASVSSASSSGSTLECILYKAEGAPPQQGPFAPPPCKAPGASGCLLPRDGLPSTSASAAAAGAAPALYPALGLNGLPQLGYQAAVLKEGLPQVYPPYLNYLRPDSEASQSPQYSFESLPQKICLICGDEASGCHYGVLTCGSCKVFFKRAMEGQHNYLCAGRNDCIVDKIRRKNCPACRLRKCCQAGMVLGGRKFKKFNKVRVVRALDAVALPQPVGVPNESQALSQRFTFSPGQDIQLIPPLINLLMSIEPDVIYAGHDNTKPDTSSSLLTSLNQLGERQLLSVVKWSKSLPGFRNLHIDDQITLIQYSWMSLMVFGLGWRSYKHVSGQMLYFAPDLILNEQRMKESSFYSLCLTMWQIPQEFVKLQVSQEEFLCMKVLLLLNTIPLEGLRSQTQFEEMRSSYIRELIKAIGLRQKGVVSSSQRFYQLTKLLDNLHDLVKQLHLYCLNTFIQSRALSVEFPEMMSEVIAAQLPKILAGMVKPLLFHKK
How it was run: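 Cells (PR-UAS-bla HEK 293T, GripTite) were plated in assay medium containing 2% charcoal-stripped FBS and incubated 6 hr. Test compounds in DMSO were added for 16 hr at 37C. FRET substrate was then loaded for 2 hr at room temperature before fluorescence reading.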

[10] = target: Progesterone receptor (Homo sapiens) (UniProt P06401); assay: qHTS assay to identify small molecule antagonists of the progesterone receptor (PR) signaling pathway (AID 1346795; active means well fitted inhibition curve with a large enough effect in the signal ratio in the repeat runs, not every such curve was filed as active; the % refers to the signal ratio)
How it was run: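 Antagonist mode: compounds tested against 1 nM (final) promegestone stimulation in HEK293T cells expressing PR-UAS-bla reporter, 16 hr at 37C, 5% CO2; beta-lactamase activity detected via B/G FRET substrate after 2 hr at room temperature.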

[11] = qHTS assay to identify small molecule antagonists of the progesterone receptor (PR) signaling pathway - cell viability counter screen (AID 1346798); further: series mostly up to about 92 µM; nearly all actives have a fitted effect of over 50% in size
How it was run: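 Counter screen for cytotoxicity: viability of PR-UAS-bla HEK293T cells was measured with CellTiter-Glo luminescence following 16 hr compound exposure in the presence of R5020.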

[12] = qHTS assay to identify small molecule agonists of the progesterone receptor (PR) signaling pathway - cell viability counter screen (AID 1346799; calls by dose curve; further: nearly all actives have a fitted effect of over 45% in size; further: potency means the concentration at half of the fitted maximal effect)
How it was run: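 Cells (PR-UAS-bla HEK293T) are plated at 3,000/well in 2% charcoal-stripped FBS medium, rested 6 hr, dosed and incubated 16 hr at 37C. CellTiter-Glo is then added and luminescence measured after 30 min at room temperature.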

[13] = qHTS assay to identify small molecule antagonists of the TGF-beta/Smad signaling pathway - cell viability counter screen (AID 1346824); further: nearly all actives have a fitted effect of over 50% in size
How it was run: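 Cytotoxicity counter-screen run in the same wells as the beta-lactamase Smad reporter read: CellTiter-Glo luminescence after 30 min at room temperature. HEK 293T SBE-bla cells had 5 hr compound exposure at 37 C with TGF-beta1 (0.25 ng/mL stock).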

[14] = qHTS assay to identify small molecule agonists of the TGF-beta/Smad signaling pathway - cell viability counter screen (AID 1346829); further: top concentration of the series differs between compounds; nearly all actives have a fitted effect of over 45% in size
How it was run: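 Tox21 qHTS format: SBE-bla HEK 293T cells treated with DMSO-dissolved compounds for 5 hr; CellTiter-Glo luminescence after 30 min at room temperature.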

[15] = qHTS assay to identify small molecule agonists of the TGF-beta/Smad signaling pathway (AID 1346859; active means well fitted activation curve with a large enough effect in the signal ratio in the repeat runs, not every such curve was filed as active; the % refers to the signal ratio; further: series mostly up to about 77 µM)
How it was run: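 Reporter line: HEK 293T with stably integrated SBE-controlled beta-lactamase. Compound exposure lasts 5 hr at 37 C and 5% CO2; substrate loading follows for 2 hr at room temperature, with emission read at 460 and 530 nm.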

[16] = qHTS assay to identify small molecule agonists or antagonists of the thyroid stimulating hormone receptor (TSHR) signaling pathway - wild type cell line counter screen (AID 1259384; calls by dose curve)
How it was run: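 Counter screen in untransfected Hek293: compounds (15-point titration, triplicate) plus phosphodiesterase inhibitor Ro20-1724 added after 18 h plating; 30 min RT. Intracellular cAMP via competitive d2/cryptate immunoassay, 1 h incubation.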

[17] = target: Thyrotropin receptor (Homo sapiens) (UniProt P16473); assay: qHTS assay to identify small molecule antagonists of the thyroid stimulating hormone receptor (TSHR) signaling pathway (AID 1259385; calls by dose curve; further: nearly all actives have a fitted effect of over 20% in size)
Thyrotropin receptor (Homo sapiens), sequence (P16473 whole entry, looked up): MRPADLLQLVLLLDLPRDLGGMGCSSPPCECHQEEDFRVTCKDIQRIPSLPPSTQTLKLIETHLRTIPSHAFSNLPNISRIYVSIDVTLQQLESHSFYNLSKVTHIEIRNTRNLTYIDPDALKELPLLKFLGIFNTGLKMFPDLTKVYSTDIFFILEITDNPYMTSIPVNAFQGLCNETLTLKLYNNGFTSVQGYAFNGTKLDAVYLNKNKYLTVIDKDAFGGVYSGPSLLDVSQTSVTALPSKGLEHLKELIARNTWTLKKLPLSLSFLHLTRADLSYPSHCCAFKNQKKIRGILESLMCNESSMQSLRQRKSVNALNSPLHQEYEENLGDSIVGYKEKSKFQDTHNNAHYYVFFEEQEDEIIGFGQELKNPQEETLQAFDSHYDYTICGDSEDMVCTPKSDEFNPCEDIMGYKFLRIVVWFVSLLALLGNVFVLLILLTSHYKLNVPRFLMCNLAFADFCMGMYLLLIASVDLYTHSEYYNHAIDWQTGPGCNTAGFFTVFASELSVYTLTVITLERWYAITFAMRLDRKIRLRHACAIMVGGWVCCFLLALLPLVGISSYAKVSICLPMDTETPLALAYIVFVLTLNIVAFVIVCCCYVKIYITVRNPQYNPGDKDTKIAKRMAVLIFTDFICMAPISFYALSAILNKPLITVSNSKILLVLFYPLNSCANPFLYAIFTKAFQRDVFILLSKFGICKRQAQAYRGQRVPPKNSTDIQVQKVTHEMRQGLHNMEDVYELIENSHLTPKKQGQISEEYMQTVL
How it was run: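 Antagonist mode: compound-treated TSHR-expressing HEK293 cells were stimulated with 1.5 ng/mL TSH (final) in presence of Ro20-1724 for 30 min at RT. HTRF cAMP detection after 1 h; each compound tested at 15 concentrations, triplicate.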

[18] = target: Thyrotropin-releasing hormone receptor (Homo sapiens) (UniProt P34981); assay: qHTS assay to identify small molecule antagonists of the thyrotropin-releasing hormone receptor (TRHR) signaling pathway (AID 1346877; active means well fitted inhibition curve with a large enough effect in the repeat runs, not every such curve was filed as active; further: series mostly up to about 51 µM)
Thyrotropin-releasing hormone receptor (Homo sapiens), sequence (P34981 whole entry, looked up): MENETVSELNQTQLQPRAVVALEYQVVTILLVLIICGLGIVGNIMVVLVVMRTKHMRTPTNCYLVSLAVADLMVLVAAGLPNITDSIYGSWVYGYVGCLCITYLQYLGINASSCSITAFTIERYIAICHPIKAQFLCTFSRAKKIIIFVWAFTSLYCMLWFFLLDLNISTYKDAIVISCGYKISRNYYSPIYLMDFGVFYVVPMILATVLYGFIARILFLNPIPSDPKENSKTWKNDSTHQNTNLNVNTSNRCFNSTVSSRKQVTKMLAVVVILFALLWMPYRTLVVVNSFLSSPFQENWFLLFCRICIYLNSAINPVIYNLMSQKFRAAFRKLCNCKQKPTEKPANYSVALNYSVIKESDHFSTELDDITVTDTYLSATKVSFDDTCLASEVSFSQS
How it was run: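 Kinetic fluorescence (3 min, 1 s resolution) following stimulation with TRH at 1 nM final; HEK293 cells bearing human TRHR; 5 min compound preincubation at RT; concentration-response over 15 points, triplicates.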

[19] = target: Thyrotropin-releasing hormone receptor (Homo sapiens) (UniProt P34981); assay: qHTS assay to identify small molecule agonists of the thyrotropin-releasing hormone receptor (TRHR) signaling pathway (AID 1346891; calls by dose curve;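 further: HEK293 cells expressing TRHR with calcium dye readout; series mostly up to about 58 µM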)
How it was run: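 Cells: TRHR-Hek293, seeded and incubated 18 h. Dye loading: 2 h at 37 °C. Compound added from DMSO stock by pin tool. Read-out: kinetic calcium fluorescence over 3 min.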

Measured: Potency

CCOC(=O)CC(=O)c1cc(F)c(Cl)nc1Cl
inactive: [1] | [2] | [3] | [4] | [5] | [6] | [7] | [8] | [9] | [10] | [11] | [12] | [13] | [14] | [15]

O=c1c2ccccc2nnn1CCl
inactive: [1] | [2] | [3] | [4] | [5] | [6] | [7] | [16] | [17] | [8] | [9] | [10] | [11] | [13] | [14] | [15] | [18] | [19]

Cc1ncsc1CCO
inactive: [1] | [2] | [3] | [4] | [5] | [6] | [7] | [16] | [17] | [8] | [10] | [11] | [12] | [13] | [14] | [15] | [18] | [19]

Cc1ccc(C(C)c2ccc(C)c(C)c2)cc1C
inactive: [1] | [2] | [3] | [4] | [5] | [7] | [16] | [8] | [9] | [12] | [13] | [14] | [15] | [18] | [19]

CC(O)C1CCCCC1 (stereo not given)
inactive: [1] | [2] | [3] | [4] | [5] | [6] | [17] | [8] | [9] | [10] | [12] | [13] | [14] | [15] | [18] | [19]

CC(=O)N(CC(=O)N(C)C)c1ccccc1
inactive: [1] | [2] | [3] | [4] | [5] | [6] | [7] | [16] | [17] | [8] | [9] | [10] | [11] | [12] | [13] | [14] | [15] | [18] | [19]

O=C(O)C(c1ccc(Cl)cc1)c1ccc(Cl)cc1
active: [5] 61.1 µM
inactive: [1] | [2] | [3] | [4] | [7] | [16] | [17] | [8] | [10] | [13] | [14] | [15] | [18] | [19]

Cn1c(=O)c2c(ncn2CC(O)CO)n(C)c1=O (stereo not given)
inactive: [1] | [2] | [4] | [7] | [17] | [8] | [9] | [10] | [11] | [13] | [14] | [15] | [18] | [19]

CCCCCC(CO)CCC (stereo not given)
inactive: [1] | [2] | [3] | [6] | [16] | [17] | [8] | [9] | [10] | [11] | [12] | [13] | [15] | [18] | [19]

O=C(NN1CCCC1)NS(=O)(=O)c1ccc(Cl)cc1
inactive: [1] | [2] | [4] | [5] | [6] | [7] | [16] | [17] | [8] | [9] | [10] | [11] | [12] | [13] | [14] | [15] | [18] | [19]

CN1CCC(=C2c3ccccc3CCc3sccc32)CC1
active: [1] 2.98 µM | [6] 21.1 µM | [12] 15 µM
inactive: [2] | [7] | [16] | [17] | [8] | [13] | [14] | [15]

O=C(O)C1CCC(C(=O)O)CC1 (stereo not given)
inactive: [1] | [2] | [4] | [5] | [6] | [7] | [16] | [17] | [8] | [10] | [11] | [12] | [13] | [14] | [15] | [18] | [19]

Cc1occc1S
inactive: [1] | [2] | [4] | [6] | [7] | [16] | [17] | [8] | [10] | [12] | [13] | [14] | [15] | [18] | [19]

Oc1ccc(O)c2c(O)cccc12
inactive: [1] | [2] | [6] | [7] | [16] | [17] | [8] | [12] | [13] | [14] | [15] | [18] | [19]

CCC(=O)OC(C)(C)C1CC=C(C)CC1 (stereo not given)
inactive: [1] | [2] | [4] | [5] | [6] | [7] | [17] | [8] | [9] | [10] | [11] | [13] | [14] | [15]

CCCC(C)C
inactive: [1] | [2] | [4] | [6] | [7] | [16] | [17] | [8] | [9] | [10] | [13] | [14] | [15] | [18] | [19]

CC(C)CC=O
inactive: [1] | [2] | [4] | [5] | [6] | [7] | [16] | [8] | [9] | [10] | [11] | [12] | [13] | [14] | [15] | [18] | [19]
